Source: PubChem
The list is not random: actives were taken first. Their share in the collection is about 3.4%.
GPR151 ag: activators of human GPR151; Q8TDV0; PathHunter beta-arrestin GPR151 cells, luminescence; activation, % at 11.2 µM; actives 1% (n = 650,000); in the data active means activation above about 4.9%
MITF primary: blocks human microphthalmia-associated transcription factor | O75030 | AlphaScreen MITF homodimerization, bead proximity signal | inhibition, % at 2.6 µM | actives 0.91% (n = 650,000) | AID 1259374; in the data active means inhibition above about 50%
TEAD-YAP inh: TEAD-YAP interaction inhibition; inhibition, % at 9.12 µM; actives 1.4% (n = 640,000); AID 1259422; HEK-TIYL cells, TEAD-Gal4/YAP UAS-luciferase luminescence; in the data active means inhibition above about 32%
FBW7 act: activators of human E3 ligase FBW7; Q969H0; AlphaScreen FBW7–phospho-cyclin E peptide binding, activator screen; normalized activity (activation), % at 26.1 µM; actives 0.13% (n = 650,000); AID 1259310; in the data active means normalized activity above about 1.9%;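 further: purified mutant Fbw7 with reduced substrate affinity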
Target sequence (Q969H0 whole entry, looked up): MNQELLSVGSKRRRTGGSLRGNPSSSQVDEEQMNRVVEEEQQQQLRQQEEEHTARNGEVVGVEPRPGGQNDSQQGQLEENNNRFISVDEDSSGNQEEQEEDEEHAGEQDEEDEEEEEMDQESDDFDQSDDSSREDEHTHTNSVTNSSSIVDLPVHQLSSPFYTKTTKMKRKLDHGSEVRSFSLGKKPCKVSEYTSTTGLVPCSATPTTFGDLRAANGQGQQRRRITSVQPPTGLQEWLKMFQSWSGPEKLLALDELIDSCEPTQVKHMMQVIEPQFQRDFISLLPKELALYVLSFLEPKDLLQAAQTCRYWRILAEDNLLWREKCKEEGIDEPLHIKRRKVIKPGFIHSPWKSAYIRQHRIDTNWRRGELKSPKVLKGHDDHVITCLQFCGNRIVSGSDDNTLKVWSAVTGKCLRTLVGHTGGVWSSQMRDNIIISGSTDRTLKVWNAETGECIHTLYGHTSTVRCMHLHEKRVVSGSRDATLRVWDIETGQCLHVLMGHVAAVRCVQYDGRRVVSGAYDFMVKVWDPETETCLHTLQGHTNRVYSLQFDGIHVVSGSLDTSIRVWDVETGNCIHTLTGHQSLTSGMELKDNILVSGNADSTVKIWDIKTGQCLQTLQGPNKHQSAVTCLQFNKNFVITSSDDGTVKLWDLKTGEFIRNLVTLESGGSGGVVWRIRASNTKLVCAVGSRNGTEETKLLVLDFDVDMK
MITF inh conf: confirmation of human MITF inhibitors; shares compounds with MITF primary; AlphaScreen MITF homodimerization, biotin/His-MITF beads; inhibition, % at 2.6 µM; actives 16% (n = 4,700);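 active means inhibition above a cutoff derived from the DMSO control wells, cut at about 28% in these data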;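 further: inhibitors lower the bead chemiluminescence by keeping MITF from dimerizing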
AlphaScreen DR: optically interferes with AlphaScreen signal in dose response | shares compounds with MITF primary | AlphaScreen optical interference counterscreen, cell-free | IC50, µM | actives 6% (n = 480); call rule not given here
AlphaScreen intf2: counter-screen: compounds optically interfering with AlphaScreen; shares compounds with MITF primary; LysRS AlphaScreen counterscreen, signal interference, triplicate; inhibition, % at 2.6 µM; actives 7.6% (n = 4,700); AID 1259376;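 active means inhibition above a cutoff derived from the DMSO control wells, cut at about 30% in these data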
Large screens that a line does not name were inactive (follow-up assays come after a bar, where shown); ! = not active in a repeat.

COc1cccc(CN2CCN(c3ccc(C(C)=O)cc3)CC2)c1	MITF primary 64 | MITF inh conf inactive | AlphaScreen intf2 inactive
N#CC(C#N)=NNc1ccc(-c2ccccc2)cc1	TEAD-YAP inh 44
CN1C2CCC1CC(OC(=O)CNC1CCCCC1)C2 (stereo not drawn)	MITF primary 55 | MITF inh conf inactive | AlphaScreen intf2 inactive
CN1CC[C@@H](c2ccc(F)cc2)[C@H](COc2ccc3c(c2)OCO3)C1	none
Fc1ccc(CN2CCN(Cc3ccccc3)CC2)cc1	MITF primary 59 | MITF inh conf inactive | AlphaScreen intf2 inactive
CN(C)c1ccc(/C=C2/C(=O)NC(=S)N(c3ccccc3F)C2=O)cc1	none
N#CC(C#N)=Cc1ccc(O)c(O)c1	MITF primary 74.1!
CCP(=O)(c1c(C)nn(-c2ccccc2)c1C)N(C)C (stereo not drawn)	none
COC(=O)C1C(=O)N(C)C2(C)CC1c1ccccc1O2 (stereo not drawn)	none
COc1ccc2nc(N3CCC(C(=O)N4CCC5(CC4)OCCO5)CC3)sc2c1	none
Cc1[nH]c2c(C(C)C)cccc2c1CCN	TEAD-YAP inh 91
Cc1ccc(CNCCc2ccc3c(c2)OCO3)cc1	none
Cc1ccc(C(C)(C)C)c(OCC(=O)Nc2ccc(Cl)cc2C(=O)c2ccccc2)c1	none
CC(=O)c1ccc(NC(=O)CN2CCN(Cc3ccccc3)CC2)cc1	none
COc1cc(OC)c(OC)cc1CN1CCN(C(=O)COc2ccccc2)CC1	MITF primary 54 | MITF inh conf inactive | AlphaScreen intf2 inactive
Cc1ccc(CC(=O)N2CCN(Cc3ccc4c(c3)OCO4)CC2)cc1	none
CCOC(=O)C1C2NC(=S)N(CCc3ccc(OC)c(OC)c3)C1(C)Oc1ccccc12 (stereo not drawn)	none
O=C(Cc1ccccc1)N1CCN(Cc2cccc(Cl)c2)CC1	none
Cc1cccc(CN2CCN(C(C)C)CC2)c1	none
O=c1[nH]c(=O)n(Cc2ccccc2Cl)c(O)c1/C=C1\C=CC=N1	TEAD-YAP inh 51.6
COc1ccc(OCC(=O)N2CCN(Cc3ccccc3C)CC2)cc1	MITF primary 54 | MITF inh conf inactive | AlphaScreen intf2 inactive
COc1ccc(CN2CCN(Cc3ccccc3C)CC2)cc1Br	MITF primary 83 | MITF inh conf inactive | AlphaScreen intf2 inactive
O=P(O)(O)C(Cl)(Cl)P(=O)(O)O	MITF primary 77! | MITF inh conf 63 | AlphaScreen intf2 inactive
Cc1[nH]c2ccccc2c(=O)c1CN1CC2(C)CC1CC(C)(C)C2 (stereo not drawn)	none
CCOP(=O)(CC(=O)Nc1ccc([N+](=O)[O-])c(C(F)(F)F)c1)OCC	none
CCc1ccc(N2C(=O)CC(=O)NC2=O)cc1	MITF primary 69 | MITF inh conf inactive | AlphaScreen intf2 inactive
CCOc1ccc(-n2c(/C=C/c3ccc(OC)cc3)nc3ccccc3c2=O)cc1	none
CN(C)CCN(C)Cc1c[nH]c2ccccc12	MITF primary 64 | MITF inh conf inactive | AlphaScreen intf2 inactive
CNC(=O)Oc1cc([N+](=O)[O-])cc2cccnc12	MITF primary 96, TEAD-YAP inh 74
CC(=O)c1ccc(-c2ccccc2)cc1	none
CCC(C)N1CCN(Cc2cc(OC)c(OC)cc2OC)CC1 (stereo not drawn)	MITF primary 64 | MITF inh conf inactive | AlphaScreen intf2 inactive
CN1/C(=C2\C=NN(c3ccccc3)P2(=S)N2CCOCC2)C(C)(C)c2ccccc21 (stereo not drawn)	none
CCOc1ccc(CN2CCN(C(C)CC)CC2)cc1 (stereo not drawn)	MITF primary 66 | MITF inh conf inactive | AlphaScreen intf2 inactive
COc1ccccc1CN1CCN(Cc2cccc(Cl)c2)CC1	MITF primary 69 | MITF inh conf inactive | AlphaScreen intf2 inactive
CC12CN([N+](=O)[O-])C3(C(N)=O)CC1CCC23C (stereo not drawn)	none
CCN1CCN(Cc2cc(OC)c(OC)c(OC)c2)CC1	MITF primary 52 | MITF inh conf inactive | AlphaScreen intf2 inactive
O=[N+]([O-])c1c(Cl)cc(Cl)c2nonc12	none
COc1ccc(CN2CCN(Cc3ccc(C)cc3)CC2)cc1Br	MITF primary 53 | MITF inh conf inactive | AlphaScreen intf2 inactive
CC1C(c2ccccc2)OCN1C (stereo not drawn)	none
